# From PubChem BioAssay (NCATS)
# Unmarked numbers belong to inactive results. Calls follow the shape of the dose curve; as a rule, active = well fitted curve in the direction sought with a large enough effect; inconclusive = small, poorly fitted or top-dose-only effect, or effect the other way, or another doubt; inactive = no such curve, though single readings can be large or run the other way.
# Assay: qHTS of Nrf2 Activators: LOPAC Validation (AID 624149); also: 0% is about no effect
# Conditions: Nrf2/ARE reporter cell assay; series mostly up to 46.1 µM; activation: at the top concentration
# Text: Many diseases have some form of oxidative stress injury and ties to inflammation, causing a host of problems for the patient. The antioxidant response element (ARE) plays an important role in alleviating the harmful effects of oxidative stress. The antioxidant response element (ARE) is a transcriptional regulatory element involved in the activation of genes coding for a number of antioxidant proteins and detoxifying enzymes. These enzymes work in concert to protect tissues from oxidative insults and chemical toxicities in human hepatocytes and immune cells. The protective effects of ARE activation are primarily triggered through Nrf2 (NF-E2-related factor) binding to and activating AREs. It is known that Nrf2 controls the production of over 250 antioxidant and detoxification proteins (Hu et al., 2006), thereby protecting tissues by increasing cellular antioxidant content and suppressing inflammatory signaling pathways. The transcription factor Nrf2 is a central link between oxidative chemicals, such as phenolic antioxidants and electrophilic compounds, and the activation of ARE. Nrf2 levels are constitutively low as a consequence of its interaction with Keap1, which targets its degradation (Zipper and Mulcahy, 2002). Electrophiles react with key cysteine residues in Keap1, releasing Nrf2 and allowing its translocation to the nucleus. Once within the nucleus, Nrf2 complexes with coactivators such as p300, and binds to the AREs to induce gene transcription of cytoprotective enzymes, resulting in the prevention of toxicity. Activation of Nrf2 protects tissues by increasing cellular antioxidant content and suppressing inflammatory signaling pathways. Identifying novel and potent Nrf2 activators by using the AREc32 cell line to detect ARE activation by small molecules will lead to the identification and development of probes to study protective pathways in multiple tissues. These specific probes are essential to study the ARE pathway, and eventually to determine whether this pathway does activate genes that could protect against a host of diseases, including cardiovascular diseases, obesity, diabetes, Alzheimer's, and Parkinson's disease.
# This project's aim is to identify novel and potent Nrf2 activators by using the AREc32 cell line to detect ARE activation by small molecules, which will lead to the identification and development of probes to study the ARE pathway.
# NIH Chemical Genomics Center [NCGC]
# NIH Molecular Libraries Probe Centers Network [MLPCN]
# Assay Submitter (PI): Curtis Klaassen, University of Kansas Medical Center
# 5 uL of 1000 cells/well of AREc32_Fluc cells are seeded into 1536-well plate in OPTI-MEM medium with 5% FBS. The plates are incubated overnight at 37 deg C with 5% CO2. Then through pin tool transfer, 23 nL of compounds are added to each well before a 24 hr incubation at 37 deg C with 5% CO2. After the addition of 2.5 uL of Steady-Glo. the plates are kept at RT for 30 min, before they are read on the ViewLux
row,SMILES,activation [%]
1,CN(C)c1cc2c(Nc3ccc4c(cnn4Cc4ccccc4)c3)ncnc2cn1,1.15
2,CC(C)N(CCC(=O)c1ccc2ccccc2c1)Cc1ccccc1,-1.91
3,CCN(CC)CCNC(=O)c1ccc(NS(C)(=O)=O)cc1,-2.37
4,O=C1NC(=O)/C(=C/c2ccc3c(c2)OC(F)(F)O3)S1,16.3
5,O=[N+]([O-])c1ccc(-c2nc(-c3ccc(F)cc3)c(-c3ccncc3)[nH]2)cc1,0.287
6,Cn1cnc2c(NCc3ccccc3)nc(NCCO)nc21,-2.01
7,COC(=O)C1=CO[C@@H](O)[C@@H]2C(CO)=CC[C@H]12,-2.03
8,Nc1ncnc2n[nH]c(Nc3ccc(F)cc3)c12,-2.24
9,Brc1ccc([C@H]2CN3CCSC3=N2)cc1,-0.259
10,COc1ccccc1N1CCN(CCN2C(=O)CC3(CCCC3)CC2=O)CC1,-2.04
11,C[N+](C)(C)CCO,0.908
12,O=C1NC(c2cccc([N+](=O)[O-])c2)=CCN1c1ccccc1O,9.14
13,N[C@@H](Cn1ccc(=O)c(O)c1)C(=O)O,0.865
14,COc1cccc2c1[C@@H]1CN(CCCCn3c(=O)[nH]c4c(sc5ncc(-c6ccccc6)nc54)c3=O)C[C@@H]1CO2,5.36
15,Cc1nn(-c2ccccc2)c(C)c1/C=N/N1CCN(Cc2ccccc2)CC1,-1.57
16,Clc1ccc2c(c1)N=C(N1CCNCC1)c1ccccc1N2,-1.16
17,NC(N)=NCCCCN=C(N)N,-2.07
